Consider 13 compounds from PubChem BioAssay (NCI).

About 83,000 compounds went through this panel and 20% of them were active in at least one assay; those are over-represented in the sample as a whole.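 A percent growth of 40 corresponds to 60% growth inhibition; 0 means no net growth; -100 means all cells died. Active threshold: below 10.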 A number with no mark means an inactive call. Activity calls are given as the source filed them.

Some test systems named below: RPMI-8226 leukemia; OVCAR-8 ovarian; OVCAR-5 ovarian; OVCAR-4 ovarian; SK-OV-3 ovarian; IGROV1 ovarian; OVCAR-3 ovarian; HS 578T breast; NCI/ADR-RES ovarian; T-47D breast.
Holding throughout (assay): NCI-60 one-dose screen, 48 h (100 = growth as untreated, 0 = no growth, -100 = all killed)
Holding throughout (conditions): 10 µM unless noted

In the case of `CCCCCCC/C=C/[C@H]1O[C@]23C(=O)C[C@@]4(C[C@@H](OC5OC(CO)C(O)C(O)C5O)C[C@@H]4[C@H]2C=C1C)OC3=O` (stereo not given in full), the growth with RPMI-8226 leukemia is -1.42% (active); in the assay on OVCAR-8 ovarian it was 14.5%; with OVCAR-5 ovarian, 27.7%; in the assay on OVCAR-4 ovarian, 29.6%; with SK-OV-3 ovarian, 71.9%; with IGROV1 ovarian it was 15.9%. Also, the growth with OVCAR-3 ovarian was 9.92% (active); in the assay with HS 578T breast, 61.7%; in the assay on NCI/ADR-RES ovarian it was -5.53% (active); in the assay on T-47D breast, 25.2%.

As to `O=C(Nc1cc(Nc2ncccc2-c2ncnc3nc[nH]c23)ccc1F)c1cc(C(F)(F)F)cc(C(F)(F)F)c1`, the growth with RPMI-8226 leukemia is -13% (active); in the assay with OVCAR-8 ovarian, -9.42% (active); in the assay with OVCAR-5 ovarian, -41% (active); in the assay on OVCAR-4 ovarian it was -48.5% (active); in the assay with SK-OV-3 ovarian, -18% (active); in the assay on IGROV1 ovarian, 2.77% (active). Besides, the growth with OVCAR-3 ovarian was -1.23% (active); with HS 578T breast, -19.1% (active); in the assay with NCI/ADR-RES ovarian, -20.8% (active); in the assay on T-47D breast it was 11.1%.

Take `C=C1C(=O)O[C@H]2[C@H]1CC/C(COC(=O)CCCCCCCC(=O)OC/C1=C/CC[C@@]3(C)O[C@H]3[C@H]3OC(=O)C(=C)[C@@H]3CC1)=C\CC[C@@]1(C)O[C@@H]21`: the growth in the assay with RPMI-8226 leukemia was 3.72% (active); in the assay on OVCAR-8 ovarian it was 1.92% (active); with OVCAR-5 ovarian, 44.4%; with OVCAR-4 ovarian, 26.7%; with SK-OV-3 ovarian, 101%; with IGROV1 ovarian it was -13.3% (active). Also, the growth in the assay with OVCAR-3 ovarian was 2.34% (active); in the assay with HS 578T breast, 9.65% (active); in the assay with NCI/ADR-RES ovarian it was 28.6%; in the assay on T-47D breast, -30.2% (active).

In the case of `N#Cc1ccc(N2Cc3cc(Cl)ccc3OC3=C2C(=O)N(Cc2ccccc2)C3=O)cc1`, the growth in the assay with RPMI-8226 leukemia is -23.3% (active); in the assay on OVCAR-8 ovarian, 4.56% (active); with OVCAR-5 ovarian it was -5.13% (active); in the assay with OVCAR-4 ovarian, -7.68% (active); with SK-OV-3 ovarian, 94.2%; in the assay with IGROV1 ovarian, 13%. Further, the growth in the assay on OVCAR-3 ovarian is -82.1% (active); in the assay on HS 578T breast, 38.1%; in the assay on NCI/ADR-RES ovarian, 6.99% (active); in the assay with T-47D breast it was -60.1% (active).

With `CCCCCCCc1n(Cc2ccc3ccccc3c2)c2ccccc2[n+]1Cc1ccc2ccccc2c1`, the growth in the assay with RPMI-8226 leukemia is -53% (active); in the assay with OVCAR-8 ovarian, -69.8% (active); in the assay with OVCAR-5 ovarian, -83.7% (active); in the assay on OVCAR-4 ovarian, -62.5% (active); in the assay with SK-OV-3 ovarian, -91.7% (active); in the assay with IGROV1 ovarian it was -67.5% (active). Moreover, the growth in the assay with OVCAR-3 ovarian is -86.7% (active); with HS 578T breast, -42.7% (active); in the assay with NCI/ADR-RES ovarian, -35% (active); in the assay with T-47D breast, -74.2% (active).

For the compound `COc1ccc(NC(=O)c2sc3nc(C)c(C(C)=O)cc3c2N)cc1`, the growth is 85.6% in the assay on RPMI-8226 leukemia; 91.9% in the assay on OVCAR-8 ovarian; 91.3% in the assay with OVCAR-5 ovarian; 95.7% in the assay on OVCAR-4 ovarian; 99.3% with SK-OV-3 ovarian; 115% in the assay with IGROV1 ovarian. The growth with OVCAR-3 ovarian was 109%; in the assay on HS 578T breast, 105%; in the assay on NCI/ADR-RES ovarian it was 98.9%; in the assay on T-47D breast, 82.7%.

Turning to `CCOC(=O)c1c(C)nc2c(c1N)/C(=C/c1ccccn1)C(=O)N2Cc1ccccc1`, the growth in the assay with RPMI-8226 leukemia was -25.8% (active); with OVCAR-8 ovarian, -7.26% (active); in the assay with OVCAR-5 ovarian it was 64.1%; with OVCAR-4 ovarian, 47.8%; in the assay with SK-OV-3 ovarian, 65.9%; in the assay with IGROV1 ovarian, -10.6% (active). For the same compound, the growth was -19% (active) in the assay on OVCAR-3 ovarian, 33.2% with HS 578T breast, -3.17% (active) in the assay on NCI/ADR-RES ovarian and 9.22% (active) in the assay with T-47D breast.

Regarding `CCCS(=O)(=O)Nc1ccc(F)c(C(=O)c2c[nH]c3ncc(-c4ccc(OCCCC5CCCCN5)nc4)cc23)c1F` (stereo not given), the growth with RPMI-8226 leukemia was 64%; in the assay on OVCAR-8 ovarian, 88.9%; with OVCAR-5 ovarian, 78.1%; in the assay with OVCAR-4 ovarian, 83.6%; with SK-OV-3 ovarian it was 11.6%; in the assay on IGROV1 ovarian it was 31.7%. Also, the growth was 89.6% in the assay on OVCAR-3 ovarian, 9.28% (active) with HS 578T breast, 100% in the assay with NCI/ADR-RES ovarian and 17.7% with T-47D breast.

For `N#Cc1ccc(C2C3=C(CCCC3=O)OC3=C2C(=O)c2ccccc2C3=O)cc1` (stereo not given), the growth with RPMI-8226 leukemia is 54.7%; in the assay on OVCAR-8 ovarian, 1.88% (active); in the assay on OVCAR-5 ovarian it was 126%; in the assay on OVCAR-4 ovarian it was -2.83% (active); in the assay with SK-OV-3 ovarian, 97.7%; in the assay on IGROV1 ovarian it was 40%. In addition, the growth is -1.75% (active) in the assay with OVCAR-3 ovarian, 90.8% with HS 578T breast, 6.19% (active) in the assay on NCI/ADR-RES ovarian and 3.02% (active) in the assay with T-47D breast.

For the compound `Fc1ccc(N/N=C/c2ccc(-n3cccn3)cc2)cc1`, the growth is 97.7% in the assay with RPMI-8226 leukemia; 101% in the assay on OVCAR-8 ovarian; 112% in the assay on OVCAR-5 ovarian; 95.6% with OVCAR-4 ovarian; 84.6% with SK-OV-3 ovarian; 78.3% in the assay on IGROV1 ovarian. The growth is 93.6% in the assay with OVCAR-3 ovarian, 108% in the assay on HS 578T breast, 87.6% with NCI/ADR-RES ovarian and 86.1% with T-47D breast.

Take `Nc1c(C(=O)Nc2cccc3ccccc23)sc2nc3c(cc12)COCC3`: the growth is 59.6% in the assay with RPMI-8226 leukemia; 57.9% with OVCAR-8 ovarian; 87.9% in the assay with OVCAR-5 ovarian; 73.4% in the assay on OVCAR-4 ovarian; 38.6% in the assay with SK-OV-3 ovarian; 49.1% with IGROV1 ovarian. The growth in the assay with OVCAR-3 ovarian is 19.8%; with HS 578T breast it was 35.8%; in the assay on NCI/ADR-RES ovarian it was 26.8%; with T-47D breast it was 57.1%.

With `C=C(C)[C@@H]1CC[C@]2(C(=O)N3CCN(C)CC3)CC[C@]3(C)[C@H](CC[C@@H]4[C@@]5(C)C/C(=C/c6ccco6)C(=O)C(C)(C)[C@@H]5CC[C@]43C)[C@@H]12`, the growth with RPMI-8226 leukemia was 33.7%; in the assay on OVCAR-8 ovarian it was 70.7%; in the assay on OVCAR-5 ovarian, 83.2%; with OVCAR-4 ovarian it was 71.7%; with SK-OV-3 ovarian, 71.3%; with IGROV1 ovarian it was 90.1%. For the same compound, the growth in the assay with OVCAR-3 ovarian is 88.1%; with HS 578T breast it was 66.4%; with NCI/ADR-RES ovarian, 69.8%; in the assay with T-47D breast, 72.7%.

Regarding `CCOCc1cc(C(C)(C)C)ccc1O`, the growth in the assay with RPMI-8226 leukemia is 106%; with OVCAR-8 ovarian, 95.4%; in the assay on OVCAR-5 ovarian, 105%; in the assay on OVCAR-4 ovarian, 103%; in the assay on SK-OV-3 ovarian it was 97.8%; in the assay on IGROV1 ovarian, 107%. Moreover, the growth was 115% in the assay on OVCAR-3 ovarian, 99.2% with HS 578T breast, 103% with NCI/ADR-RES ovarian and 98.6% in the assay with T-47D breast.
